Only some compounds are listed: those with a hit (about 1.5% of all), similar ones and a draw of the others.
VHR inh abs = DUSP3 (human) phosphatase inhibition; P51452; actives 0.52% (n = 290,000); inhibition, % at 13.3 µM; recombinant VHR phosphatase, pNPP absorbance; in the data active = inhibition above about 50%
RecA splice inh = inhibitors of M. tuberculosis RecA intein splicing; P9WHJ3; actives 0.75% (n = 290,000); cell-free RecA intein splicing, fluorescence; inhibition, % (concentration not given with the values); in the data active = inhibition above about 30%;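 also: 0% = vehicle wells and 100% = reference inhibitor control wells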
Target sequence (P9WHJ3 whole entry, looked up, canonical isoform): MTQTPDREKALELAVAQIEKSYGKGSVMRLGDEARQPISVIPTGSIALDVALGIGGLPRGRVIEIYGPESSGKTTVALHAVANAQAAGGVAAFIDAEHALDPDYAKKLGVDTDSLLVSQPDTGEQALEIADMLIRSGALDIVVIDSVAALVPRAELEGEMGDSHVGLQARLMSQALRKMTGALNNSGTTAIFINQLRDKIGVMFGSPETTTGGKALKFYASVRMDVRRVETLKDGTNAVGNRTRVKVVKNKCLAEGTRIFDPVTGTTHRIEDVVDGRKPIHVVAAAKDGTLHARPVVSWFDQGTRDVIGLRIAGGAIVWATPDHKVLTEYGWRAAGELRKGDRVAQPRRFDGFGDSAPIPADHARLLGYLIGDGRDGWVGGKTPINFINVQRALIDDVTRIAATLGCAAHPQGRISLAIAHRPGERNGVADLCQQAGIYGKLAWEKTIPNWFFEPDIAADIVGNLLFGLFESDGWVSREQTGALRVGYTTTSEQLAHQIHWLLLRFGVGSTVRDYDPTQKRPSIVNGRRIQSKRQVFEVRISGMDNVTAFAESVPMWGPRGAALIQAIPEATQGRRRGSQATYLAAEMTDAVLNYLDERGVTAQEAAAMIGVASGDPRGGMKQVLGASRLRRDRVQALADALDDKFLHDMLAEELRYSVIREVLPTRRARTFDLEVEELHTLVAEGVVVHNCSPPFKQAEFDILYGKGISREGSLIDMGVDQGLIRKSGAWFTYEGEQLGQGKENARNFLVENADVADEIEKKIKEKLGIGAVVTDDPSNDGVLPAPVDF
SARS 3CLpro inh = SARS-CoV 3CLpro protease inhibition | P0C6X7 | actives 0.14% (n = 290,000) | recombinant SARS-CoV 3CLpro, quenched FRET peptide cleavage | inhibition, % at 6 µM; in the data active = inhibition above about 12%
CCHF vOTU inh-1 = CCHFV vOTU protease inhibition. Pep-AMC fluorescence. inhibition, % at 11.5 µM. actives 0.55% (n = 370,000); also: 0% = vehicle wells with enzyme and 100% = no enzyme wells
CCHF vOTU inh-2 = CCHFV vOTU protease inhibition, confirmation. Recombinant CCHFV vOTU, Pep-AMC fluorescence. inhibition, % at 11.5 µM. shares compounds with CCHF vOTU inh-1. actives 17% (n = 1,900)
Numbers without * were called inactive; . = no result given. Rule as the data show it, unless noted: active = inhibition above about 30%; inactive = the rest.

SMILES | VHR inh abs | RecA splice inh | SARS 3CLpro inh | CCHF vOTU inh-1 | CCHF vOTU inh-2
COC(=O)C1=C(C)N(Cc2ccc(C(F)(F)F)cc2)C(=NCc2ccc(OC)cc2)NC1c1ccccc1C(F)(F)F (stereo not given) | . | . | . | 34.9* | -6.1
COC(=O)Cc1ccc(N(Cc2ccccc2F)S(=O)(=O)c2ccc(Cl)cc2)cc1 | -14.2 | . | -3.8 | 32.0* | 1.9
CCOc1cccc(C2C(C#N)=C(N)Oc3cc(C)[nH]c(=O)c32)c1OCC (stereo not given) | -4.0 | 0.5 | 1.8 | 5.1 | .
CN(CC(=O)NCc1ccco1)C(=O)C1CC(=O)N(c2ccc3c(c2)OCCO3)C1 (stereo not given) | . | . | . | 6.5 | .
COC(=O)Nc1ccc(S(=O)(=O)N2CCC(C(=O)N(C)C3CCCCC3)CC2)cc1 | 9.3 | 0.5 | -4.9 | 30.6* | -19.1
Cc1ccc(/C=N/n2c(-c3cccnc3)n[nH]c2=S)s1 | 8.5 | 0.4 | 6.8 | 34.0* | -1.5
O=C1c2cccnc2-c2ncccc21 | 27.6 | -1.1 | -0.5 | -1.3 | .
CCCCc1c(-c2ccccc2F)ncn1CCc1ccccc1OC | . | . | . | 36.5* | 7.5
O=C(c1cccs1)N1C[C@@H](O)[C@H](n2cc(C3CC3)nn2)C[C@@H]1c1ccccc1 | . | . | . | 1.7 | .
COc1cc(/C=N/NC(=O)C(Cc2c[nH]c3ccccc23)NC(=O)OCc2ccccc2)cc([N+](=O)[O-])c1O (stereo not given) | 23.7 | 4.0 | -0.5 | 35.0* | 10.2
Cc1ccc(S(=O)(=O)N2[C@@H](c3ccc(C(C)(C)C)cc3)C(C(=O)O)=CC[C@H]2c2ccc(C(C)C)cc2)cc1 | . | . | . | 46.9* | 14.6
O=C(NCc1cccc(F)c1)Nc1nnc([C@H]2C[C@H](O)[C@@H](CO)O2)s1 | . | . | . | 5.7 | .
O=C1C=C(N2CC2)c2ccccc2C1=O | . | . | . | 105.0* | 92.0*
O=C(CCC1CCCC1)NNC(=O)c1ccccc1O | . | 6.1 | . | 6.5 | .
CC(c1ccco1)N(Cc1ccco1)C(=O)Nc1ccccc1 (stereo not given) | 15.2 | 1.5 | 3.6 | 34.4* | -20.4
COc1ccc(C(=O)c2ccc(N3CCOCC3)c([N+](=O)[O-])c2)cc1 | 19.8 | -2.9 | 2.5 | 30.3* | -5.0
Cc1nc2scc(C)n2c(=O)c1S(=O)(=O)Nc1ccc(OC(F)(F)F)cc1 | -3.6 | -4.4 | 2.2 | 39.5* | -3.7
Oc1cc(NCCN2CCOCC2)cc2cccnc12 | . | . | . | 99.2* | 45.8*
O=C(/C=C/c1cccc(Cl)c1)OCC(=O)c1ccc[nH]1 | . | . | . | 34.9* | 2.8
O=C(c1ccc(C(F)(F)F)cc1)N1CCC(=O)N([C@H](COCc2ccc(C(F)(F)F)cc2)Cc2ccccc2)CC1 | . | . | . | 33.7* | 6.7
COC(=O)c1ccc(CN(C(=O)N2CCN(C)CC2)S(=O)(=O)c2ccc(C)cc2)cc1 | . | -1.6 | . | 44.8* | -19.0
COc1cc(NCCCCC(C)N)c2nccc(C)c2c1 (stereo not given) | . | . | . | 57.1* | 44.6*
COc1cccc2c1C(=O)c1c(O)c3c(c(O)c1C2=O)C[C@@](O)(C(=O)CO)C[C@@H]3O[C@H]1C[C@H](N)[C@H](O)[C@H](C)O1 | 4.7 | -7.8 | -9.8 | 40.8* | 30.5*
CCOc1cccc(CNc2ccc(O)cc2)c1OCc1ccccc1Cl | -16.0 | 13.2 | 0.7 | 44.0* | 2.9
CSc1ccc(S(=O)(=O)NCC(=O)OCC(=O)NCc2cccs2)cc1[N+](=O)[O-] | . | 0.0 | . | 5.1 | .
SMILES | VHR inh abs | RecA splice inh | SARS 3CLpro inh | CCHF vOTU inh-1 | CCHF vOTU inh-2
CCN1CCN(c2oc(-c3ccccc3C)nc2S(=O)(=O)c2ccccc2)CC1 | . | . | . | 35.5* | 4.4
CCCC[C@H](C(=O)N(C)c1cccc(OC)c1)[C@@H](O)c1ccc(C(C)=O)cc1 | . | . | . | 0.7 | .
O=C(O)c1cc(O)c2c(c1)[C@H]([C@H]1c3cc(C(=O)O)cc(O)c3C(=O)c3c(O[C@@H]4O[C@H](CO)[C@@H](O)[C@H](O)[C@H]4O)cccc31)c1cccc(OC3O[C@H](CO)[C@@H](O)[C@H](O)[C@H]3O)c1C2=O (stereo not given in full) | . | -2.9 | . | 118.1* | 106.9*
COc1ccc(C(=O)N2CCCC2(C)C(=O)O)cc1C(F)(F)F (stereo not given) | . | . | . | 8.6 | .
CC(=O)N/C(=C\c1ccccc1)C(=O)OCC(=O)c1ccccc1 | . | . | . | -4.6 | .
O=C(Nc1nnc(CCN2CCCCC2)s1)c1ccccc1Cl | 8.3 | -1.8 | 1.9 | -2.1 | .
O=C(O)c1cccc(NC2=C(N3CCOCC3)C(=O)c3ccccc3C2=O)c1 | 21.7 | 17.1 | 0.0 | 78.7* | 93.3*
CCCCN(CCCC)S(=O)(=O)c1ccc(NC(=O)c2ccc([N+](=O)[O-])cc2Cl)cc1 | -1.0 | -0.3 | 2.4 | 29.9* | -7.8
Clc1cccc(-c2ccc(/C=N/n3cnnc3)o2)c1Cl | 13.2 | -0.1 | -4.7 | -1.0 | .
COc1cccc(-n2c(SCC(=O)N3CCCC3)nc3c([nH]c4ccccc43)c2=O)c1 | . | . | -4.1 | . | .
O=Nc1ccc(NOC(=O)c2ccccc2Br)cc1 | -2.9 | -13.5 | 3.0 | 5.5 | .
COC(=O)[C@]12C[C@H](CC(=O)NCc3cccc(C(F)(F)F)c3)C(=O)N(Cc3ccccc3)C1=C[C@H](COCc1ccccc1)O[C@@H]2C | . | . | . | 9.9 | .
CCN(C(=O)COC(=O)C1CC1C)c1c(N)n(Cc2ccccc2)c(=O)[nH]c1=O (stereo not given) | . | . | . | 14.0 | .
COc1ccccc1N1CCN(c2ccc(S(=O)(=O)N3CCN(C)CC3)cn2)CC1 | . | . | . | 33.0* | -12.3
Oc1ccc(NCc2cccc(OCc3ccc(F)cc3)c2)cc1 | 4.8 | 0.3 | -3.1 | 89.0* | 15.7
O=C(Nc1ccc(S(=O)(=O)Nc2nccs2)cc1)/C(=C/c1ccccc1Cl)NC(=O)c1ccccc1 | 12.7 | 9.6 | 4.5 | 32.4* | -15.6
CN(CC(=O)Nc1ccc(F)cc1)C(=O)COC(=O)/C=C/c1ccccc1[N+](=O)[O-] | . | . | . | 13.9 | .
COC(=O)C1=C(C)N(Cc2cccc(C(F)(F)F)c2)C(=NCc2ccc(C(F)(F)F)cc2)NC1c1ccc(C(F)(F)F)cc1 (stereo not given) | . | . | . | 40.2* | 11.1
Cc1ccc(S(=O)(=O)N2[C@@H](c3ccc(C(C)(C)C)cc3)C(C(=O)O)=CC[C@H]2c2cccs2)cc1 | . | . | . | 32.2* | 2.5
Cc1nc(CC(C)C)cc(C(=O)N2CCCC(CNS(=O)(=O)c3cccs3)C2)n1 (stereo not given) | -12.1 | . | -1.2 | 12.1 | .
COc1ccccc1N1C(=O)C(Cl)=C(N2CCCC2)C1=O | -7.8 | -1.0 | 3.3 | -0.9 | .
COC1=CC(=O)c2c(ccc3ncnc(N)c23)C1=O | . | . | . | 110.0* | 108.3*
CC1=C(SCc2ccccc2)C(=O)c2ccccc2C1=O | . | . | . | 103.6* | 86.6*
O=c1ccc2[n+]([O-])c3ccc(O)cc3oc-2c1 | 44.7 | 9.4 | 1.3 | 50.4* | 27.0
O=C(Nc1cccc(Cl)c1)c1ccccc1 | . | . | . | 0.8 | .
SMILES | VHR inh abs | RecA splice inh | SARS 3CLpro inh | CCHF vOTU inh-1 | CCHF vOTU inh-2
Cc1cc(OCc2cc(C(=O)N(C)Cc3nonc3C)no2)cc(C)c1Cl | -9.7 | 12.5 | 4.0 | 31.2* | 1.3
COC(=O)c1cc(-c2ccc(C)c(C)c2)c(=O)n2c1CCC2 | . | . | . | 0.7 | .
Cc1sc2ncnc(SCC(=O)N3CCCC(C(F)(F)F)C3)c2c1C (stereo not given) | 14.4 | 2.3 | -2.6 | 7.9 | .
COc1ccc(CNC(=O)OC2CC3CC2[C@H]2CCCCN2C3)cc1 (stereo not given in full) | . | . | . | -4.4 | .
COC(=O)C1=C(C)N(Cc2cccc(C(F)(F)F)c2)C(=NCc2ccc(C(F)(F)F)cc2)NC1c1cccc(F)c1 (stereo not given) | . | . | . | 38.1* | 3.1
CC(=O)C1CCC2C3CC=C4CC(SC(=N)N)CCC4(C)C3CCC12C (stereo not given) | . | . | . | 9.6 | .
CCCCc1c(-c2ccccc2OC)ncn1CCc1ccccc1Cl | . | . | . | 31.4* | 9.1
CCSc1nnc(NC(=O)C2(C)Cc3ccccc3C(=O)O2)s1 (stereo not given) | 6.4 | 0.3 | -2.2 | -2.4 | .
COC(=O)c1ccccc1NC(=O)CSc1nnnn1CC(=O)O | 3.0 | 1.2 | -1.0 | -0.1 | .
COc1ccc(OC)c2c1cc(C(=O)N[C@@H](Cc1ccccc1)C(=O)O)n2C | 33.4 | 0.2 | 0.8 | 4.3 | .

Compound activity: PubChem BioAssay, several laboratories
